Bioassay records from PubChem BioAssay.
Mac1 fbg enh: CD11b/CD18-fibrinogen binding enhancement; K562 CD11b/CD18 adhesion to fibrinogen, ATPlite luminescence; AID 1499; P05107+P11215; hit rate 0.07% among 93,000; activation, % at 10 µM;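 active = 10 µM primary screen giving 50% or more activity, confirmed by 40% or more on retest at that dose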
Target sequence (P05107 whole entry, looked up, other chains not shown): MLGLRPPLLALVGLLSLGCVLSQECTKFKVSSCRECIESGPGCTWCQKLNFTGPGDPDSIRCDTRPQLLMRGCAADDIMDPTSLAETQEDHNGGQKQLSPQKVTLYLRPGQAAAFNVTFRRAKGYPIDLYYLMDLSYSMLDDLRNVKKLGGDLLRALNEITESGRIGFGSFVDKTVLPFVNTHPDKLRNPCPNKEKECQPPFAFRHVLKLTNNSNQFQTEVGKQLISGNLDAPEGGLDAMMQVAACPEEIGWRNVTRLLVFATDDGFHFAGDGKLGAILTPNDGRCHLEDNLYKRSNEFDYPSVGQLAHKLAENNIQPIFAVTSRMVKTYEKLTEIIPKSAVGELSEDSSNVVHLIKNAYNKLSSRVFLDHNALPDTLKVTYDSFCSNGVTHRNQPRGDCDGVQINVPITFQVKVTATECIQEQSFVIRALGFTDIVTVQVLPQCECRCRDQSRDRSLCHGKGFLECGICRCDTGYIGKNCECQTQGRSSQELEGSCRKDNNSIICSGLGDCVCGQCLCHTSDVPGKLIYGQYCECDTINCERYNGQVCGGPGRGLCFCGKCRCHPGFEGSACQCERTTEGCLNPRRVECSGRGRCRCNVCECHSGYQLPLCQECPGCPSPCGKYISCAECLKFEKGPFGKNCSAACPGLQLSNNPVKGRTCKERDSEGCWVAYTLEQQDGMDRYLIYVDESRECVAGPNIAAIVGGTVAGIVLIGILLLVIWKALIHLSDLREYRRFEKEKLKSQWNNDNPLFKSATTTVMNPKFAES
CYP2C19 activ: cytochrome P450 2C19 (human) activation | P33261 | recombinant CYP2C19, luciferin-H EGE luminescence; active compounds read high; 0 = fully inhibited enzyme, 1 = untreated enzyme | activation factor at 5 µM | 96,000 tested, under 10 active | AID 1025;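 active = activation factor of at least 2 at 5 µM in the primary screen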;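 also: 0 = wells with 2.5 mM tranylcypromine and 1 = vehicle-only wells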
CYP2C9 act: increases human cytochrome P450 2C9 activity; P11712; activation factor at 5 µM; recombinant CYP2C9, luciferin-H conversion, luminescence; active compounds read high; factor 1 = untreated enzyme, 0 = blocked; hit rate 1.4% among 96,000; AID 1024;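 active = activation factor of 2 or more for CYP2C9 at a 5 µM dose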;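 also: 0 = sulfaphenazole-blocked wells and 1 = vehicle-only wells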
CYP2C9 inh: human CYP2C9 inhibition. P11712. CYP2C9 Supersomes, luciferin-H conversion, luminescence. inhibition, % at 5 µM. hit rate 20% among 96,000. AID 777;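 active = blocking of liver enzyme CYP2C9 beyond about 50% at 5 µM, limit read from the data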
CD11b adhes inh: inhibitors of human CD11b/CD18 binding to fibrinogen | inhibition, % at 10 µM | AID 1497 | K562 CD11b/CD18 adhesion to fibrinogen, ATPlite luminescence; Mn2+ added to activate the integrin | hit rate 0.54% among 93,000 | P05107+P11215;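 active = primary inhibition of 50% or more at 10 µM, then 40% or more on retest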
CYP2C19 inhib: blocks human cytochrome P450 2C19 | P33261 | CYP2C19 Supersomes, luciferin-H EGE luminescence, 30 min | inhibition, % at 5 µM | hit rate 21% among 96,000;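 active = CYP2C19 inhibition above a set limit at 5 µM in the primary screen, cut at about 50% in these data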;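 also: plate controls were negative control wells for no effect and 2.5 mM tranylcypromine positive control for full effect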
Numbers without * were called inactive; . = no result shown. A selection: hits, their analogues and other compounds. The true share with any hit is near 28%.

SMILES	Mac1 fbg enh	CYP2C19 activ	CYP2C9 act	CYP2C9 inh	CD11b adhes inh	CYP2C19 inhib
O=c1oc2c3c4c(cc2c(C(F)(F)F)c1CCN1CCOCC1)CCCN4CCC3	4	0.9	1.4	-38	-23	5
O=C1NC(c2ccccc2Cl)Nc2ccccc21 (stereo not drawn)	0	0.9	0.9	9	-6	8
COc1ccc(NC(=O)C(C)NS(=O)(=O)c2ccccc2)cc1Cl (stereo not drawn)	.	0.1	0.7	34	.	87*
O=C1N2CN(C(c3ccccc3)c3ccccc3)CN=C2SC1(CO)CO	7	0.9	1	2	-16	8
Cc1c(C(=O)C(=O)N2CCCc3ccccc32)c2ccccc2n1C	-2	.	.	.	-4	.
CCOC(=O)C1=C(C)N=C2SCCC(=O)N2C1c1cccs1 (stereo not drawn)	-3	0.8	0.7	32	-2	24
Cc1cccc(Cn2c(C(=O)OC(C)C)cc3c2ccn3C)c1	5	0.5	0.8	21	8	46
OC(CNCCc1ccccc1)c1ccccc1 (stereo not drawn)	-7	0.3	1	0	-7	67*
Cc1cc(-c2ccccc2)n(-c2ccc(C(=O)N3CCN(c4ncccn4)CC3)cc2)n1	0	0.8	0.4	61*	0	24
O=C(CN1C(=O)NC2(CCCc3ccccc32)C1=O)NCc1ccco1 (stereo not drawn)	-3	1	0.2	78*	6	-1
O=C(c1ccc2c(c1)OCCO2)N1CCN(Cc2ccccc2)CC1	.	0.3	1.2	-15	.	67*
COc1ccc(C(=O)NCCSCc2ccccc2C)cc1	-1	0.4	0.5	52*	-4	55*
O=C(CN(c1ccc(Cl)c(C(F)(F)F)c1)S(=O)(=O)c1ccccc1)N/N=C/c1cccc2c1OCCO2	1	0.5	0.4	60*	6	46
Cc1c(NS(=O)(=O)c2cccc(C(=O)NCc3ccc(Cl)cc3)c2)c(=O)n(-c2ccccc2)n1C	-1	0.5	0.7	33	2	51*
CSc1nc(Cc2ccc(Cl)cc2)nc2ccccc12	6	1.1	1.1	-6	-7	-6
COc1ccc(C(=O)CN2C(=O)c3ccccc3C2=O)c(OC)c1C	2	0.2	0.3	72*	-29	83*
N#CC1=C(N)N(c2ccccc2C#N)C2=C(C(=O)CCC2)C1c1ccsc1 (stereo not drawn)	3	0.6	0.4	62*	2	43
CCn1c(=O)c2c3c(sc2n(C)c1=O)CCC3	4	1	1	2	7	1
O=C(c1ccc2nc(N3CCCCC3)sc2c1)N1CCN(c2ccccn2)CC1	-5	0.6	0.6	37	7	43
CC1(C)Cc2ccccc2-c2nnc(SCC(=O)Nc3ccc4c(c3)OCO4)n21	-2	1	1	0	16	5
O=C1CC(c2ccc(F)c(Br)c2)C2=C(CCCC2=O)N1 (stereo not drawn)	.	0.3	0.7	29	.	69*
O=C(Cn1c(=O)n(-c2ccc(F)cc2)c(=O)c2sccc21)c1ccccc1	-5	.	.	.	-21	.
Cc1ccc(-c2nn(C)c(=O)c3ccccc23)cc1CNS(C)(=O)=O	-4	0.9	2.3*	-135	3	6
CCOC(=O)CSc1nc2c(sc3ccccc32)c(=O)n1CCCN1CCOCC1	2	0.7	0.4	55*	-35	25
CCOc1ccc(-c2cc(N)n(S(=O)(=O)c3ccc(OC)c(OC)c3)n2)cc1	0	0.6	0.7	34	2	40
SMILES	Mac1 fbg enh	CYP2C19 activ	CYP2C9 act	CYP2C9 inh	CD11b adhes inh	CYP2C19 inhib
COCCN(CC(=O)Nc1ccc(F)cc1)S(=O)(=O)c1ccc(S(=O)(=O)N2CCCC2)cc1	-6	1	0.4	62*	13	4
O=C(NNC(=O)C1CC1c1ccccc1)c1cccc([N+](=O)[O-])c1 (stereo not drawn)	4	.	.	.	-16	.
Cc1ccc(C(C(=O)NC2CCCCC2)N(Cc2cccnc2)C(=O)C2COc3ccccc3O2)o1 (stereo not drawn)	-2	0.6	0.7	28	15	39
COc1cccc(C(=O)N/N=C2/SCC(=O)N2CCc2ccc(OC)c(OC)c2)c1	1	0.8	0.7	33	-16	24
O=C(NCc1ccco1)c1cc(C(=O)C2CCCCC2)c[nH]1	.	1	1	4	.	-3
COc1ccc(OC)c(-c2cc(C(=O)N3CCN(c4ccccc4)CC3)no2)c1	4	0.2	0.8	24	0	76*
Cc1ccc(NC(=O)c2ccc(CSc3nccc(C)n3)cc2)cc1	-3	0.7	0.4	64*	22	32
CCOC(=O)Oc1ccc2c(c1)C(C)=CC(C)(C)N2C(=O)OCC	2	0.4	1.2	-20	-9	56*
Cc1ccc(CC2S/C(=C(/C#N)C(=O)NCc3ccco3)N(c3ccccc3)C2=O)cc1 (stereo not drawn)	-7	1.1	1	1	-9	-10
COc1ccc(OC)c(NC(=O)C2C3C=CC(C3)C2C(=O)NCc2ccccn2)c1 (stereo not drawn)	-2	0.7	0.9	14	-2	29
CCOC(=O)c1c(NC(=O)CSc2nnc3c(n2)[nH]c2ccc(F)cc23)sc(C(C)=O)c1C	.	0.4	0.2	76*	.	64*
Nc1c(C(=O)c2ccccc2)oc2ccccc12	0	0.1	0.7	34	-19	85*
O=C(O)C1CC(c2ccccc2F)=NO1 (stereo not drawn)	-1	1	1	-1	-1	1
O=c1cc(-c2ccccc2)n(S(=O)(=O)c2ccccc2)o1	5	0.5	1.1	-7	10	52*
O=C(C1=C(O)C(=O)N(Cc2ccco2)C1c1ccccc1)c1cccs1 (stereo not drawn)	.	0.8	0.6	44	.	21
O=C(CN1C(=O)c2ccccc2C1=O)OCC(=O)N1CCc2ccccc2C1	-4	1.1	1.4	-44	2	-14
Fc1ccc(-c2n[nH]c(=S)n2/N=C/c2c[nH]c3ccccc23)cc1	1	.	.	.	-34	.
O=C(NCCCn1ccnc1)c1cccc(S(=O)(=O)Nc2ccccc2F)c1	-3	0.4	0	100*	8	61*
CC(C(=O)Nc1ccccc1Sc1ccccc1)N(c1ccccc1)S(C)(=O)=O (stereo not drawn)	.	0.6	0.5	54*	.	41
CCn1c(C)nc2cc(C(=O)NNC(=O)CCC3CCCC3)ccc21	3	.	.	.	-4	.
c1ccc2c(-c3nnc(SCc4cn5ccccc5n4)o3)c[nH]c2c1	-6	0.3	0.4	61*	-2	67*
COc1cccc(/C=C2\N=C(SC)SC2=O)c1OC	0	0.6	0.9	7	6	43
CCCC(=O)Nc1ccc2c(c1)nc(CN1CCCCC1)n2C	2	1	0.9	7	-7	-1
CCOc1ccc(NS(=O)(=O)c2ccc(NS(C)(=O)=O)cc2)cc1	2	0.8	0.4	64*	3	24
Cc1ccc(S(=O)(=O)NCCC(=O)Nc2ccc3c(c2)OCO3)cc1	-2	0.2	0.1	95*	-18	84*
